# Screening results as filed in PubChem.
# CCHF vOTU inh-1: blocks the CCHF virus ovarian tumor domain protease; 0.55% of 370,000 active; AID 651958; inhibition, % at 11.5 µM; CCHFV vOTU protease, Pep-AMC fluorescence; in the data active = inhibition above about 30%; also: 0% = vehicle wells with enzyme and 100% = no enzyme wells
# BoNT A protease: inhibitors of Botulinum neurotoxin A light chain protease; AID 588499; 0.17% of 360,000 active; multiplex microsphere protease substrate cleavage, flow cytometry; inhibition, % at 10 µM; also: plate controls were buffer without enzyme for full effect and enzyme alone for no effect
# BoNT F protease: blocks Botulinum neurotoxin F light chain protease; Multiplex microsphere protease cleavage assay, flow cytometry; inhibition, % at 10 µM; 0.22% of 360,000 active; AID 588497; in the data active = inhibition above about 35%, passing the limit was not always enough; inconclusive = no clear call, values can overlap the other calls; also: plate controls were buffer without enzyme for full effect and enzyme alone for no effect
# 3CLpro inhibitor: SARS-CoV 3CLpro protease inhibition. recombinant SARS-CoV 3CLpro, quenched FRET peptide cleavage. inhibition, % at 6 µM. 0.14% of 290,000 active. AID 1706; in the data active = inhibition above about 12%
# Bead autofluor: compound fluorescence in toxin protease inhibitor counterscreen; 3.1% of 360,000 active; compound autofluorescence counterscreen, microsphere flow cytometry; hits give high values; AID 624483; fluorescence intensity (concentration not given with the values); in the data active = fluorescence intensity above about 16000; inconclusive = no clear call, values can overlap the other calls
# Anthrax LF prot: anthrax lethal factor protease inhibition. multiplex microsphere protease cleavage assay, LF. 0.12% of 360,000 active. inhibition, % at 10 µM. P15917; also: plate controls were buffer without enzyme for full effect and enzyme alone for no effect
# Target sequence (P15917 whole entry, looked up): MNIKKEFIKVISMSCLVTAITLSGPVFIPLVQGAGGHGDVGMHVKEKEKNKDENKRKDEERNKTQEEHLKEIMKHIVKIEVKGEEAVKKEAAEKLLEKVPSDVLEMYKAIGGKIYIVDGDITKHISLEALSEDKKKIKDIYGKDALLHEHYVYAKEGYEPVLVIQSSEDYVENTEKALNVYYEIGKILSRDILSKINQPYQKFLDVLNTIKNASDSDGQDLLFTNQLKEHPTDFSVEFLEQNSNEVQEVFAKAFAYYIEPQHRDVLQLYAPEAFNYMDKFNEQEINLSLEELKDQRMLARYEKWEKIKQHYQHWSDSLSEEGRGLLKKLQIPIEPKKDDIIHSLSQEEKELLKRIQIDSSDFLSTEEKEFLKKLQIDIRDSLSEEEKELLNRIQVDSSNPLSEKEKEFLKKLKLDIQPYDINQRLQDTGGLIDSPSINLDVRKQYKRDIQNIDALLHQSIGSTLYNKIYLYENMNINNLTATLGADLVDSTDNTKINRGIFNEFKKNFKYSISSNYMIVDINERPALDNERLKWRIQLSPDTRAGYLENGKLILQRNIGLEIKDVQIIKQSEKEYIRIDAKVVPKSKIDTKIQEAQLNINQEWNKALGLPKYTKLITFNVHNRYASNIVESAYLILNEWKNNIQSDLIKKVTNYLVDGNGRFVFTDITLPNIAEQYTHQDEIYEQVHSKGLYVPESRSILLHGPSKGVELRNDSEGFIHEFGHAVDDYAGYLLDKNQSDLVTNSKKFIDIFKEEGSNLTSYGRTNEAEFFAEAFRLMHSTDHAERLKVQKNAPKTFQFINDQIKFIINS
# CCHF vOTU inh-2: CCHFV vOTU protease inhibition, confirmation; 17% of 1,900 active; AID 686976; shares compounds with CCHF vOTU inh-1; Recombinant CCHFV vOTU, Pep-AMC fluorescence; inhibition, % at 11.5 µM; in the data active = inhibition above about 30%
# * marks the source's active call; other numbers are inactive results; u = inconclusive; x = not tested or not shown. Shown are actives, neighbours in structure and some others; about 3.9% of the full set was active somewhere. Rule as the data show it, unless noted: active = inhibition above about 30%; inconclusive = no clear call, values can overlap the other calls; inactive = below that.
SMILES,CCHF vOTU inh-1,BoNT A protease,BoNT F protease,3CLpro inhibitor,Bead autofluor,Anthrax LF prot,CCHF vOTU inh-2
Cc1cccc(NC2=C(NC(=O)c3ccccc3)C(=O)c3ccccc3C2=O)c1,68*,0,-10,5,2215,-4,37*
O=C(CC1C(=O)NCCN1C(=O)Nc1ccc(C(F)(F)F)cc1)Nc1ccc(F)cc1 (centres undefined),-8,0,11,10,5784,16,x
CC(C)C[C@H](NC(=O)c1nc[nH]c1C(=O)NCC(=O)OC(C)(C)C)C(=O)OCc1ccccc1,31*,0,-3,x,4091,-8,19
COc1ccccc1C(=O)N1CCN(C(=O)[C@H]2O[C@@H](n3cnc(C(N)=O)n3)[C@H](O)[C@@H]2O)CC1,4,x,x,x,x,x,x
C=CCC[C@@H](CCCCC)OC(=O)/C=C/[C@H](O)[C@@H](O)C[C@H](O)CC=C,34*,0,-1,x,4342,-4,18
COc1ccc(-c2cc(-c3ccccc3)nc(NN)n2)cc1OC,0,0,-16,-2,3061,-5,x
COc1cc(CCNC2=CC(=O)c3ncccc3C2=O)ccc1O,74*,-1,-21,x,3136,-12,78*
CCCCN=C(N)NC(=O)OCc1ccccc1,-6,x,x,x,x,x,x
CCOC(=O)N1CCN(C(=O)c2nn(-c3cc(OC)cc(OC)c3)c(=O)c3ccccc23)CC1,x,x,x,1,x,x,x
CCOC(=O)[C@]12CCCC3=C1N(CCC3)C(=O)[C@@H](CC(=O)N1CCC(c3ccccc3)CC1)C2,2,x,x,x,x,x,x
CN(C)c1ccc(/C=N/NC(=O)c2cc(=O)[nH]c3ccccc23)cc1,32*,1,-6,8,5834,-7,3
Cc1[nH][nH]c(=O)c1C(c1c(C)[nH][nH]c1=O)c1cn(C)c2ccccc12,44*,0,4,2,4800,-13,-32
C[C@@H]1CCN(C2CC2)S(=O)(=O)c2c(cccc2N2CCC[C@H]2CO)O1,-7,x,x,x,x,x,x
COc1cccc(Cn2cc(COC(=O)N3CCCC3)nn2)c1,-9,x,x,x,x,x,x
CCN(Cc1ccccc1)C(=O)C1C2C=CC3(CN(Cc4ccccc4)C(=O)C13)O2 (centres undefined),-3,x,x,x,x,x,x
O=c1cc(-c2ccc(O)c(-c3c(O)cc(O)c4c(=O)cc(-c5ccc(O)cc5)oc34)c2)oc2cc(O)cc(O)c12,30*,0,2,-3,3390,-7,-3
CCc1ccc(N2CC(C(=O)Nc3ccc(OC)c(S(=O)(=O)N4CCOCC4)c3)CC2=O)cc1 (centres undefined),14,0,-1,x,3577,-8,x
O=C(Nc1nccs1)C(F)(F)C(F)(F)C(F)(F)C(=O)Nc1nccs1,113*,0,-1,1,3342,-2,0
CCc1nnc(NS(=O)(=O)c2ccc(NC(=O)c3cccc([N+](=O)[O-])c3)cc2)s1,15,-1,-1,0,5620,-1,x
COc1ccc(C(C[N+](=O)[O-])c2c(C)[nH]n(-c3ccccc3)c2=O)cc1 (centres undefined),100*,-3,5,-2,3570,-16,31*
O=C1CC(NCc2ccncc2)C(=O)N1c1ccccc1 (centres undefined),35*,1,-6,-4,3557,0,-9
CCCCCCCCN1C(=O)[C@H](CC(=O)NCCc2ccccc2OC)C[C@@]2(C(=O)OC)CCCCC=C12,47*,0,3,x,4135,-6,10
CCO[C@H]1OC(C(=O)Nc2ccccc2)=C[C@@H](c2ccc(C(F)(F)F)cc2)[C@@H]1CCCO,32*,-1,2,4,3993,5,7
Cc1nnc(N/N=C/c2ccc(-c3ccccc3F)o2)n1N,79*,0,3,6,2701,0,5
O=C(C1CCCN1S(=O)(=O)c1ccccc1[N+](=O)[O-])N1CCN(c2ccccc2)CC1 (centres undefined),5,x,x,x,x,x,x
SMILES,CCHF vOTU inh-1,BoNT A protease,BoNT F protease,3CLpro inhibitor,Bead autofluor,Anthrax LF prot,CCHF vOTU inh-2
O=C(O)c1ccccc1NS(=O)(=O)c1ccc(N/N=C/c2ccc(O)c(O)c2)c([N+](=O)[O-])c1,42*,0,2,x,3657,-1,46*
C=CCNC(=O)c1ccc(-c2nc(-c3ccc(Cl)cc3Cl)cs2)cc1,0,0,-1,2,8615,-9,x
COc1ccc(C(=O)N(C)[C@H]2C[C@H]3c4[nH]c5cccc(-c6ccccc6)c5c4CCN3C[C@H]2[C@H](C)O)cc1,4,x,x,x,x,x,x
Cc1ccc2[nH]c(=O)c(CN(Cc3ccco3)S(=O)(=O)c3c(C)ccc4nsnc34)cc2c1,-9,0,-8,5,9615,-6,x
O=C(Nc1ccc(Br)cc1)OCCCN1CCC2(CCCCC2)C1=O,6,x,x,x,x,x,x
COc1ccccc1N1CCN(C(=O)c2ccc3nc(-c4ccco4)c(-c4ccco4)nc3c2)CC1,4,4,3,-4,8608,-1,x
Cc1cccc(C(=O)NCCN(C)C)c1,4,1,-2,0,2855,-2,x
O=C1c2cccc(Cl)c2C(=O)c2c1cccc2N1CCCC1,71*,0,-14,5,2837,-6,-14
Cc1ccc(C)c(N2CCN(C(=O)c3ccc4nc(-c5ccco5)c(-c5ccco5)nc4c3)CC2)c1,44*,17,7,3,7989,6,-17
CCC(=O)N1CCCC(C)(C(=O)Nc2ccc(OC(F)F)cc2)C1 (centres undefined),31*,0,10,x,3641,5,-18
CNc1oc(-c2ccccc2)nc1S(=O)(=O)c1ccc(C)cc1,30*,1,7,0,4772,-6,-15
COC(=O)COc1ccc(S(=O)(=O)NC2CCCCCC2)cc1,55*,0,0,0,5085,2,-17
CN(CCOC(=O)CSc1ccccc1)C1CN(Cc2cn(Cc3ccccc3F)nn2)S(=O)(=O)C1 (centres undefined),-9,x,x,x,x,x,x
COc1ccc(C(C)=O)c2c(O)cccc12,31*,0,-6,0,2530,1,-17
O=C(OCc1cn(Cc2ccccc2)nn1)N1CCCC1,4,x,x,x,x,x,x
CC(=O)c1c(C)nc(-c2ccc(Cl)cc2)nc1N=CN(C)C,1,2,34,-3,2644,-1,x
CCCCCCCCN1CCS(=O)(=O)N(Cc2ccc(C)cc2)C(C(=O)OC)C1 (centres undefined),30*,x,x,x,x,x,18
O=C1C=C(Nc2ccccc2C(=O)O)c2ccccc2C1=O,72*,1,-6,5,4517,-2,95*
O=C(c1cccn2c(=O)c3cc(Cl)ccc3nc12)N1CCC2(CC1)OCCO2,-40,0,-9,1,7986,-2,x
COC(=O)[C@]12C[C@H](CC(=O)NCC3CCCCC3)C(=O)N(Cc3ccco3)C1=C[C@H](COCc1ccccc1)O[C@@H]2C,12,x,x,x,x,x,x
